From PubChem
HP1b chromo inh – HTS for Inhibitors of HP1-beta Chromodomain Interactions with Methylated Histone Tails | Chromobox protein homolog 1 (Homo sapiens), P83916 | AlphaScreen HP1-beta / biotin-H3K9me3 peptide binding | Potency, µM (highest dose often 114 µM), without a hit: top-dose activity change, negative = inhibition, most hits filed as inhibitors | 0.56% of 390,000 active; further: potency means the concentration at half of the fitted maximal effect; nearly all actives have a fitted effect of over 70% in size
Target sequence (P83916 whole entry, looked up): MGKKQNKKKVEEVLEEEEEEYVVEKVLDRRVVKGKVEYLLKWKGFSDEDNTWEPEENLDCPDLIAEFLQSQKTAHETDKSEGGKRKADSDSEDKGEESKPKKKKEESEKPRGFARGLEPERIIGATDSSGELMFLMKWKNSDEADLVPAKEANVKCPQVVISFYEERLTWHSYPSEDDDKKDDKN
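HP1-beta protein (50 nM final) preincubated 30 min at room temperature with biotinylated H3(1-18)K9me3 peptide (50 nM) in PBS pH 7.4, 0.01% Tween-20, then compound added for 30 min. AlphaScreen streptavidin donor/nickel chelate acceptor beads (10 ug/mL final), 30 min dark, luminescence read.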
BAZ2B block – qHTS Assay for Inhibitors of BAZ2B; Potency, µM (doses to about 114 µM), for inactives: at the top dose activity change, negative = inhibition, actives largely listed as inhibitors; AlphaScreen BAZ2B-H3K14Ac peptide displacement; 4.4% of 360,000 active; AID 504333, 2011; further: potency means the concentration at half of the fitted maximal effect; on the % scale 0 is the no-effect control and ±100 the full control effect; nearly all actives have a fitted effect of over 60% in size
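Protein-peptide AlphaScreen: BAZ2B 50 nM, b-H3K14Ac 50 nM, 1x PBS pH 7.4 + 0.01% Tween-20. Preincubation 30 min RT; cpd 30 min RT (top 110 uM); beads 20 min RT, light-protected.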
G9a inh-1 – qHTS Assay for Inhibitors of Histone Lysine Methyltransferase G9a; Histone-lysine N-methyltransferase EHMT2 (Homo sapiens), Q96KQ7; G9a H3K9 monomethylation, AlphaScreen, 2 h; Potency, µM (titrated, usually from 102 µM), for the others: top-dose activity, negative = inhibition, usual class: inhibitors; 8.8% of 350,000 active; AID 504332, 2011; further: potency means the concentration at half of the fitted maximal effect; on the % scale 0 is the no-effect control and ±100 the full control effect; nearly all actives have a fitted effect of over 75% in size
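AlphaScreen detection with an anti-monomethyl H3K9 antibody quantified product after a 2 h room-temperature reaction containing 500 nM biotinylated H3K9 peptide, 20 µM SAM and 20 nM enzyme, which had been preincubated 15 min with compound.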
JMJD2A Tudor – qHTS Assay for Inhibitors of JMJD2A-Tudor Domain | AlphaScreen JMJD2A-Tudor / H3K4me3 peptide binding | Lysine-specific demethylase 4A (Homo sapiens), O75164 | AID 504339, 2011 | 4.4% of 390,000 active | Potency, µM (highest dose often 114 µM), without a hit: top-dose activity change, negative = inhibition, usual class: inhibitors; further: potency means the concentration at half of the fitted maximal effect; on the % scale 0 is the no-effect control and ±100 the full control effect; nearly all actives have a fitted effect of over 50% in size
Sfp PPTase inh – qHTS Assay for Inhibitors of Bacillus subtilis Sfp phosphopantetheinyl transferase (PPTase). 4'-phosphopantetheinyl transferase ffp (Bacillus subtilis), Q9F4F7. Biochemical Sfp PPTase activity, qHTS. Potency, µM, for the others: largest response in the series, negative = inhibition, most hits filed as inhibitors. 3.5% of 310,000 active;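 further: the enzyme is Sfp with the accession as filed and its product quenches rhodamine fluorescence; potency means the concentration at half of the fitted maximal effect; 0% = enzyme reaction without inhibitor and -100% = no enzyme wells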
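Buffer: 50 mM Hepes-Na pH 7.6, 10 mM MgCl2, 0.01% Nonidet P-40, 0.01% BSA. Enzyme 15 nM, pre-exposed to compound 15 min; substrates then added and fluorescence change tracked over 30 min.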
JMJD2E inh – Confirmation qHTS Assay for Inhibitors of Human Jumonji Domain Containing 2E (JMJD2E); Potency, µM (doses to about 56.8 µM), without a hit: top-dose activity change, negative = inhibition, actives largely listed as inhibitors; Recombinant JMJD2E, FDH-coupled NADH fluorescence (FDH is formaldehyde dehydrogenase); 93% of 140 active; shares compounds with JMJD2A Tudor; AID 2677, 2010
FDH counter – Counterscreen for JMJD2E Inhibitors: qHTS Assay for Inhibitors of Formaldehyde Dehydrogenase (FDH) | Potency, µM (top dose mostly 56.7 µM), inactives show top-dose activity, negative = inhibition, usual class: inhibitors | FDH enzyme assay, NADH fluorescence kinetic | 10% of 140 active | shares compounds with JMJD2A Tudor
G9a inh-2 – qHTS Assay for Inhibitors of Histone Lysine Methyltransferase G9a: Hit Confirmation. shares compounds with JMJD2A Tudor. G9a H3K9 monomethylation, AlphaScreen, 2 h. Potency, µM, hits mostly inhibitors. 89% of 370 active; further: potency means the concentration at half of the fitted maximal effect; nearly all actives have a fitted effect of over 65% in size
RGS4 confirm – qHTS for Inhibitors of Regulator of G Protein Signaling(RGS) 4: Hit Validation; RGS4 GAP activity, Transcreener GDP fluorescence polarization; 80% of 25 active; AID 602388, 2012; shares compounds with JMJD2A Tudor; Potency, µM, usual class: inhibitors
Target sequence (P49798 whole entry, looked up): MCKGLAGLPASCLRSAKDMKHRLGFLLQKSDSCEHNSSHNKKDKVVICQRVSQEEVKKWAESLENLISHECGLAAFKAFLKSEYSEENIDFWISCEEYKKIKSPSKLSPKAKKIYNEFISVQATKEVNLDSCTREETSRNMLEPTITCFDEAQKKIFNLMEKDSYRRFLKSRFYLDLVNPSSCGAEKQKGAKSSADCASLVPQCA
* = called active by the depositor; ? = inconclusive; . = not tested or not shown; [ ] = remark or other dose. In the library only some 12% were active in any assay of this set; here they are far more common. The call rests on the fitted dose curve; in most records, active means well fitted curve in the direction sought with a large enough effect; inconclusive means small, poorly fitted or top-dose-only effect, or another doubt; inactive means no such curve, though single readings can be large; an effect the other way counts as inactive or inconclusive.

SMILES | HP1b chromo inh | BAZ2B block | G9a inh-1 | JMJD2A Tudor | Sfp PPTase inh | G9a inh-2 | RGS4 confirm | others
CCN(CC)CCNc1ccc(CO)c2sc3ccccc3c(=O)c12 | -8.7% | ? | ? | ? | 14.9% | . | .
COc1cccc(CNc2ccc(N3CCCCC3)cc2)c1OC | 39.8µM* | 14.1µM* | ? | 35.5µM* | 2.82µM* | 0.893* | .
CCc1ccc(C(=O)CC2(O)C(=O)N(Cc3ccc(C)cc3)c3ccccc32)cc1 (stereo unspecified) | ? | 10µM* | 5.62µM* | 39.8µM* | . | . | 23.8*
CCOc1ccc(-n2c(COc3ccc(C)cc3)nnc2SCC(N)=O)cc1 | 1.4% | -32.5% | -8.0%[59 µM] | -16.9% | -3.6% | . | .
Oc1ccc(NCc2ccccc2OCc2ccccc2Cl)cc1 | -10.0% | 25.1µM* | ? | ? | . | 11.5* | .
CC(C)c1ccc(Nc2c(-c3ccco3)nc3ccccn23)cc1 | -8.8% | ? | ? | ? | . | . | ?
COc1cc2c(NC3CCN(C)CC3)nc(N3CCCN(C)CC3)nc2cc1OCCCCCN | . | . | . | . | . | . | ?
CN(C)c1ccc(NC(=O)c2ccc([N+](=O)[O-])cc2Cl)cc1 | -1.9% | -18.8% | 2µM* | -12.8% | 10.4% | 6.31* | .
O=C(NCCCn1ccnc1)c1cccnc1 | 47.5% | -11.3% | 6.9%[59 µM] | -6.9% | 3.6% | . | .
Cc1cc([N+](=O)[O-])ccc1NC(=O)c1cc2ccccc2o1 | 21.4% | -16.7% | -1.6% | -17.2% | 23.3% | . | .
CCN(CC)CCOC(=O)c1ccc(NC(=O)c2cn(-c3ccccc3)nc2-c2cccs2)cc1 | 2.1% | -31.9% | -44.0% | -21.6% | ? | . | 21.2*
CC(=O)c1ccc(S(=O)(=O)N2CCCC(N(C)CCc3ccccn3)C2)cc1 (stereo unspecified) | 29.2% | -19.9% | ? | 12.1% | 5.7% | ? | .
CC1(C)CC(C)(O)N(Cc2ccccc2)C(=S)N1 (stereo unspecified) | -21.3% | 6.0% | 33.8%[59 µM] | -1.8%[57.1 µM] | 5.5% | . | .
Cc1cc(C)nc(SCC(=O)Nc2ccc(S(=O)(=O)Nc3onc(C)c3C)cc2)n1 | 43.8% | 4.5% | -15.9% | -4.8% | 13.9% | . | .
COc1ccc(C(=S)N2CCCC2)cc1 | 41.5% | -35.3% | ? | 10.2%[57.1 µM] | 7.4% | . | .
O=C(CSc1cccc2cccnc12)N1CCCC1 | ? | 8.5% | ? | ? | ? | . | . | JMJD2E inh=32.4µM*;FDH counter=11.5µM*
COc1ccc(S(=O)(=O)Nc2ccc3c(c2)sc(=O)n3C)cc1Cl | 11.5%[57 µM] | -8.8% | -24.4%[59 µM] | -19.2% | . | . | .
Cc1ccc(-c2nc3ccccn3c2Nc2ccc3c(c2)OCO3)o1 | ? | 35.5µM* | 7.94µM* | 50.1µM* | . | . | ?
CCOc1ccc(CNc2ccc(N3CCCC3)cc2)cc1 | -30.0% | 17.8µM* | ? | 63.1µM* | ? | 0.893* | .
